Screens deposited in PubChem BioAssay by National Center for Advancing Translational Sciences (NCATS).
This is one part of a sample in which hits are shown more often than they occur.
nsP2pro primary = Primary qHTS for inhibitors of NSP2Pro chikungunya virus (CHIKV) | Polyprotein P1234 (Chikungunya virus (strain S27-African prototype)), Q8JUX6 | FRET peptide cleavage, nsP2pro, fluorescence 1 h | Potency, µM (top dose mostly 24.9 µM), for the others: at the highest dose activity change, negative = inhibition, actives largely listed as inhibitors | 31,000 compounds, 1.1% hits; note: nearly all actives have a fitted effect of over 60% in size
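Enzyme 150 nM, substrate 2.5 uM (both final); Tris-HCl 10 mM pH 8.0 + 0.01% Tween 20; cpd up to 25 uM, 7 pts; 15 min preinc., 1 h RT; fluorescence ex 525/em 598.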
nsP2 cell sec = Secondary cell base assay for inhibitors of NSP2Pro Chikungunya virus (CHIKV); shares compounds with nsP2pro primary; cell-based CHIKV nsP2 protease reporter assay; Potency, µM (doses to about 51.1 µM), for the others: at the top dose activity change, negative = inhibition, actives largely listed as inhibitors; 450 compounds, 10% hits; note: nearly all actives have a fitted effect of over 70% in size
Target sequence (Q8JUX6 220-798 limits assumed): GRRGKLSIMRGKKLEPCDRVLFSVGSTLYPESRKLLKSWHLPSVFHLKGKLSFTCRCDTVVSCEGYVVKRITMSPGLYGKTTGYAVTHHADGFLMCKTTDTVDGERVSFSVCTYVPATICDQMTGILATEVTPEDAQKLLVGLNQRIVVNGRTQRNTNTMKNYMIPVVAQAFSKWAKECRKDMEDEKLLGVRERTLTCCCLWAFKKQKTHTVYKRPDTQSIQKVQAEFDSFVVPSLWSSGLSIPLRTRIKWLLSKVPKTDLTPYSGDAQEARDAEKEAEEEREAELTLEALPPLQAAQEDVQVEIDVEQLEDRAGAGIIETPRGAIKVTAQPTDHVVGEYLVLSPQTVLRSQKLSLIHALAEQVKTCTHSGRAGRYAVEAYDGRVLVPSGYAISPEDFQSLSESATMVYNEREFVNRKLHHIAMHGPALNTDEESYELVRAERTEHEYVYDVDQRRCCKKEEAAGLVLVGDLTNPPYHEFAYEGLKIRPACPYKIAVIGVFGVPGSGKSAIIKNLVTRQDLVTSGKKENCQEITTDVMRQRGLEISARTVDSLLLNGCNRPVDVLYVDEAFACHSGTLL
CHIKV NSP2 FL = Selectivity profile for inhibitors of NSP2Pro chikungunya virus (CHIKV): Full length NSP2 enzyme counterscreen (CHIKV-NSP2); shares compounds with nsP2pro primary; Full-length CHIKV NSP2 protease enzymatic counterscreen; Potency, µM (top dose mostly 50.7 µM), for the others: at the highest dose activity change, negative = inhibition, most hits filed as inhibitors; 410 compounds, 39% hits; AID 1964101, 2024; note: nearly all actives have a fitted effect of over 65% in size
Furin counterscr = Selectivity profile for inhibitors of NSP2Pro chikungunya virus (CHIKV): Human furin counterscreen; shares compounds with nsP2pro primary; Recombinant human furin enzymatic counterscreen, fluorogenic substrate; Potency, µM (doses to about 50.6 µM), without a hit: at the top dose activity change, negative = inhibition, most hits filed as inhibitors; 410 compounds, 6% hits
NS23 peptide cs = Selectivity profile for inhibitors of NSP2Pro chikungunya virus (CHIKV): Endogenous NS2/3 peptide Counterscreen | shares compounds with nsP2pro primary | Purified CHIKV nsP2 protease, endogenous NS2/3 peptide cleavage | Potency, µM (titrated, usually from 51 µM), without a hit: at the top dose activity change, negative = inhibition, most hits filed as inhibitors | 410 compounds, 34% hits | AID 1964103, 2024; note: nearly all actives have a fitted effect of over 55% in size
Papain cs = Selectivity profile for inhibitors of NSP2Pro chikungunya virus (CHIKV): Papain Counterscreen; shares compounds with nsP2pro primary; 410 compounds, 5% hits; Potency, µM (series often up to 51 µM), inactives show at the highest dose activity change, negative = inhibition, most hits filed as inhibitors; purified papain protease activity, enzymatic inhibition
nsP2pro conf qHTS = Confirmatory qHTS for inhibitors of NSP2Pro chikungunya virus (CHIKV) | shares compounds with nsP2pro primary | CHIKV nsP2 protease enzymatic activity, qHTS | Potency, µM (top dose mostly 25.5 µM), for inactives: top-dose activity change, negative = inhibition, most hits filed as inhibitors | 410 compounds, 43% hits | AID 1964105, 2024; note: nearly all actives have a fitted effect of over 75% in size
HCV NS3 counter = Selectivity profile for inhibitors of NSP2Pro chikungunya virus (CHIKV): NS34A-HCV Counterscreen; shares compounds with nsP2pro primary; HCV NS3/4A protease biochemical counterscreen; Potency, µM (highest dose often 50.9 µM), actives largely listed as inhibitors; 410 compounds, 20% hits; note: nearly all actives have a fitted effect of over 55% in size
Active calls of the source: *; i = inactive; u = inconclusive; [ ] = remark or other dose. Calls come from the whole dose curve. % is set by controls: 0 for no effect and ±100 for the full control effect; potency is the fitted concentration of half-maximal effect.

SMILES	nsP2pro primary	others
Cc1cc(C)cc(NC(=O)c2cnn(-c3ccc(C)c(C)c3)c2C2CCNCC2)c1	-16%
Cc1ccnc(NC(=S)NCCN(C)c2cccc(C(F)(F)F)c2)c1	-1%
CC1(C)CCCC2(C)c3c4c(c(=O)oc(=O)c3=CCC12)=CCC1C(C)(C)CCCC41C (stereo unspecified)	4%[10 µM]
Cc1cc(C)nc(NC(=S)N2CCN(c3ccc4nsnc4c3)CC2)c1	3.2µM*	nsP2 cell sec=16µM*;CHIKV NSP2 FL=7.3µM*;Furin counterscr=-8%;NS23 peptide cs=12µM*;Papain cs=-8%;nsP2pro conf qHTS=9µM*;HCV NS3 counter=u
CCOC(=O)CSc1nc2ccc(NC(=O)c3ccc(Cl)cc3)cc2s1	u	nsP2 cell sec=-7%
NC(=O)C1CCN(c2ncc(-c3cccc(F)c3)s2)CC1	2%
C[C@@H]1[C@H]2[C@H](O[C@@H]3O[C@H](CO)[C@@H](O)[C@H](O)[C@H]3O)OC=C(C(=O)O)[C@H]2C[C@@H]1OC(=O)/C=C/c1ccc(O)cc1	71%[10 µM]
CC(C)CCNC(=O)[C@H](CC(C)C)NC(=O)[C@H]1O[C@@H]1C(=O)NCc1cccc(C#N)c1	2.5µM*	nsP2 cell sec=u;CHIKV NSP2 FL=6.5µM*;Furin counterscr=1%;NS23 peptide cs=5.8µM*;Papain cs=2.6µM*;nsP2pro conf qHTS=2.5µM*;HCV NS3 counter=i
CCN(CC)Cc1ccc(C(=O)N(CCc2ccccc2OC)[C@@H]2CCNC2)cc1	u	nsP2 cell sec=12%[17.6 µM];CHIKV NSP2 FL=6.3µM*;Furin counterscr=-9%;NS23 peptide cs=-40%[17.2 µM];Papain cs=-20%[17.2 µM];nsP2pro conf qHTS=u;HCV NS3 counter=u
Cc1noc([C@@H]2CN(C3CCCCCC3)C[C@H]2CO)n1	2%
CN1CCN(C2=Nc3ccccc3Cc3ccccc32)CC1	-1%
N#Cc1ccc(-c2ccc(CNc3ccc(N4CCC(C(F)(F)F)CC4)cc3)o2)cc1	2.8µM*	nsP2 cell sec=-13%;CHIKV NSP2 FL=u;Furin counterscr=-4%;NS23 peptide cs=-15%;Papain cs=-22%;nsP2pro conf qHTS=u;HCV NS3 counter=u
COC(=O)C#Cc1ccc([N+](=O)[O-])cc1	0.99µM*	nsP2 cell sec=u;CHIKV NSP2 FL=1.2µM*;Furin counterscr=-6%;NS23 peptide cs=2.9µM*;Papain cs=-12%;nsP2pro conf qHTS=0.56µM*;HCV NS3 counter=i
O=C(NC1CCCc2c1cnn2-c1ccc(F)cc1F)c1ccn[nH]1 (stereo unspecified)	-10%
O=C(/C=C/c1ccccc1)OC[C@]12O[C@H]1[C@@H](O)[C@@H]1C=CO[C@@H](O[C@@H]3O[C@H](CO)[C@@H](O)[C@H](O)[C@H]3O)[C@@H]12	4%[10 µM]
CC(C)(C)c1ccc(-c2nc3c(N4CCN(Cc5ccc6nccnc6c5)CC4)cccc3[nH]2)cc1	21%
C=C1C[C@]23C[C@H]1CC[C@H]2[C@@]1(C)CCC[C@@]2(C)C(=O)O[C@@H]([C@@H]3O)[C@@H]12	-13%
O=C(O)CCN(O)C(=O)CCCCCCCCC1CC1	7%
CCC(C)/C=C(C)/C=C/C1=CC2=C(Cl)C(=O)C(C)(OC(C)=O)C(=O)C2=CO1 (stereo unspecified)	u	nsP2 cell sec=-14%[33.5 µM];CHIKV NSP2 FL=u;Furin counterscr=-19%[33.5 µM];NS23 peptide cs=u;Papain cs=u;nsP2pro conf qHTS=u;HCV NS3 counter=i
O=C(O)[C@H]1C2CCC(CC2)[C@@H]1Nc1nc(-c2c[nH]c3ncc(F)cc23)ncc1F	u	nsP2 cell sec=-11%;CHIKV NSP2 FL=-36%;Furin counterscr=-11%;NS23 peptide cs=i;Papain cs=u;nsP2pro conf qHTS=u;HCV NS3 counter=i
Cn1ncc2c(-c3ccc([S+](C)(=O)[O-])cc3)cc(C(=O)N3CCCC3)nc21	0%
Cc1cc(O)c2c(c1)C(=O)c1cccc(O)c1C2=O	u	nsP2 cell sec=9%;CHIKV NSP2 FL=u;Furin counterscr=-4%;NS23 peptide cs=-8%;Papain cs=-6%;nsP2pro conf qHTS=u;HCV NS3 counter=i
COCC1CN(Cc2cccc(C#N)c2)CC12CCNCC2 (stereo unspecified)	11%
O=C(c1ccccc1)N1CCCC2(CC(c3ccccn3)=NO2)C1 (stereo unspecified)	-11%
N#Cc1ccc(-c2ccc(CNc3ccc(N4CCN5CCCCC5C4)cc3)o2)cc1 (stereo unspecified)	-21%
SMILES	nsP2pro primary	others
CN(CC1CCOCC1)C(=O)c1ccsc1	-1%
Cc1ccc(S(=O)(=O)c2ncccc2[N+](=O)[O-])cc1	u	nsP2 cell sec=3.7µM*;CHIKV NSP2 FL=u;Furin counterscr=-6%;NS23 peptide cs=9.2µM*;Papain cs=-6%;nsP2pro conf qHTS=8µM*;HCV NS3 counter=i
O=C1C=CC2OC(c3ccccc3)C(O)C2O1 (stereo unspecified)	u	nsP2 cell sec=u;CHIKV NSP2 FL=u;Furin counterscr=-4%;NS23 peptide cs=u;Papain cs=-9%;nsP2pro conf qHTS=u;HCV NS3 counter=u
O=C(/C=C/c1ccco1)Nc1ccc(F)cc1	6.3µM*	nsP2 cell sec=-20%
O=S(=O)(Nc1nc(-c2ccccc2C(F)(F)F)nc2ccccc12)c1ccc(-c2ccnc(C(F)(F)F)c2)cc1	i
COc1ccc(CCNC(=O)C(C)C2CCOCC2)cc1OC (stereo unspecified)	-1%
CON=C1C[C@]2(C[C@@H]3C[C@@H](C/C=C(\C)C[C@@H](C)/C=C/C=C4\CO[C@@H]5[C@H](O)C(C)=C[C@@H](C(=O)O3)[C@]45O)O2)O[C@H](/C(C)=C/C(C)C)[C@H]1C	-10%
CC(=O)Nc1sc2c(c1-c1cc3ccccc3s1)CCNC2	3%
COc1ccc(CCC(=O)N2CCCCCC2CN2CCC(OC)CC2)cc1 (stereo unspecified)	i
CCOC(=O)c1ccoc1-c1ccc2ncnc(N(C)Cc3sccc3C)c2c1	i
COc1cccc(CN2CCOCCNC(=O)CC2)c1	-12%
CCOc1ccc(C(=O)Nc2ccc3nc(SCC(=O)N4CCCC4)sc3c2)cc1	-11%
OCc1ccc(-c2ccc3ncnc(NCc4nccs4)c3c2)o1	8.9µM*	nsP2 cell sec=u;CHIKV NSP2 FL=10µM*;Furin counterscr=-13%;NS23 peptide cs=21µM*;Papain cs=17%;nsP2pro conf qHTS=u;HCV NS3 counter=3.7µM*
C#CCOc1cc(C2=Nn3c(nnc3-c3ccc(OCC(C)=O)cc3)SC2)ccc1OC	-1%
CC(C)CC(=O)N1[C@@H](c2ccco2)[C@@H](C(=O)O)C[C@]12CCCCNC2=O	u	nsP2 cell sec=4%
CN1CC(O)c2cc(N=NC(=N)N)c(O)cc21 (stereo unspecified)	-6%
CCCCOc1ccc(CC/C=C2\SC(=O)N(CCN)C2=O)cc1	379%
CC(=O)OC(CSC1CCC(=O)OC(C)CCC(=O)C1)C(=O)O (stereo unspecified)	u	nsP2 cell sec=6%[33.5 µM];CHIKV NSP2 FL=-5%[33.5 µM];Furin counterscr=-5%[33.5 µM];NS23 peptide cs=-11%[33.5 µM];Papain cs=-11%[33.5 µM];nsP2pro conf qHTS=u;HCV NS3 counter=u
